Values joined by “and” are separate entries in the source; they are usually repeats but may differ in a detail not shown here. Equal values may be shown once. Screen size: about 360,000 compounds; about 25,000 (6.9%) were called active. About 9% were inconclusive and are not listed. The full list was thinned out, with actives kept by preference. A number with no mark means an inactive call. Calls follow the shape of the dose curve; as a rule, active = well fitted inhibition curve with a large enough effect; inconclusive = small, poorly fitted or top-dose-only effect; inactive = flat fitted curve, though single readings scatter.
Potency is read from the fitted curve at half-maximal effect.

For this test, the target named is Luciferin 4-monooxygenase (Photinus pyralis) (UniProt P08659). Briefly: qHTS profiling assay for firefly luciferase inhibitor/activator using purifed enzyme and Km concentrations of substrates (counterscreen for miR-21 project). Also: nearly all actives have a fitted effect of over 55% in size.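 As to activity change, negative = inhibition: plate controls were vehicle for no effect and reference inhibitor for full effect.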 The settings on record: purified FLuc, luminescence inhibition; series mostly up to 57.5 µM; activity change, negative = inhibition: at the top concentration. The gist of the method: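 Purified P. pyralis luciferase (10nM final) with 10uM D-luciferin and 10uM ATP (Km levels) in 50mM Tris acetate pH 7.5, 10mM Mg acetate, 0.01% Tween-20, 0.05% BSA; qHTS 6-point titration, ~60 µM downward; luminescence read.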
Chain of Luciferin 4-monooxygenase (Photinus pyralis) (P08659 whole entry, looked up): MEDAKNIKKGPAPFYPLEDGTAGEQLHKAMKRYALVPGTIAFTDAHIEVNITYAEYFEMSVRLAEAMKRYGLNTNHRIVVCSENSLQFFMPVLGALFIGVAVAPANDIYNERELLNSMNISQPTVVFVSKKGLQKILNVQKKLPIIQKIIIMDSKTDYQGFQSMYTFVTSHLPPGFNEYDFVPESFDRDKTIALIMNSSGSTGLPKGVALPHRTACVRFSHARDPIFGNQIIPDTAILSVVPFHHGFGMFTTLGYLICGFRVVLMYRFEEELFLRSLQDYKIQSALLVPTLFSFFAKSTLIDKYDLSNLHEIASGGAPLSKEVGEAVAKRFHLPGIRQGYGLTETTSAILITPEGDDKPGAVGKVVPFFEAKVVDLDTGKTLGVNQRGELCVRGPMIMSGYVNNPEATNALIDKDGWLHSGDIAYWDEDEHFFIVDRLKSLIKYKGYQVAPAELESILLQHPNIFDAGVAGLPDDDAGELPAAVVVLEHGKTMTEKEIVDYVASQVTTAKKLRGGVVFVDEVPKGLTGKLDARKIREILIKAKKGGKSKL
Turning to `Cc1ccc(CNC(=O)CC(NC(=O)c2ccccc2)c2ccccc2)cc1` (stereo unspecified), the “activity change, negative = inhibition” value is 6.17%.

`Cc1nc2c(-c3ccccc3)c(C)nn2c(C)c1CCC(=O)NCCc1ccccc1`: the “activity change, negative = inhibition” value is -13.9%.

As to `COc1ccc(NC(=O)NCc2ccc3c(c2)OCO3)c(OC)c1`, the “activity change, negative = inhibition” value was 6.28%.

As for `COc1ccc(CNC(=O)c2cc3c(=O)[nH]c4ccccc4c3s2)cc1`, the “activity change, negative = inhibition” value is 0.566%.

As for `CCc1ccc(Sc2cc(C(=O)NCCCOC(C)C)c3ccccc3n2)cc1`, the “activity change, negative = inhibition” value is -16.5%.

On to `Cc1ccc(OCC(=O)Nc2ccc(OCc3cc(=O)n4c(C)csc4n3)cc2)cc1C`, for which the “activity change, negative = inhibition” value was -0.234%.

For the compound `CCOC(=O)N1CCC(NC(=O)CCc2ccccc2)CC1`, the “activity change, negative = inhibition” value was 0.99%.

For `Cc1ccc(Cc2nc3ccccc3nc2SCC(=O)Nc2cccc(C(F)(F)F)c2)cc1`, the “activity change, negative = inhibition” value is 1.52%.

As to `O=C(CCSCc1ccccc1F)N1CCN(c2ccc(Cl)cc2)CC1`, the “activity change, negative = inhibition” value is -10.8%.

Turning to `CCOC(=O)c1ccccc1NC(=O)CCc1c(C)nc2c(c1C)c(=O)n(C)c(=O)n2C`, the “activity change, negative = inhibition” value was -0.937%.

As to `CC(NC(=O)CCc1cn(Cc2ccccc2Cl)c2ccccc12)c1ccccc1` (stereo unspecified), the “activity change, negative = inhibition” value is 6.58%.

For `COc1cccc(OCC(=O)Nc2ccccc2C(N)=O)c1`, the Potency is 4.78 µM (active).

With `CC(C)(C)c1ccc(C(=O)N2CCC(C(=O)N3CCCCC3)CC2)cc1`, the “activity change, negative = inhibition” value was 1.12%.

Turning to `CCc1ccc(CN(C)C(C)C(=O)Nc2ccc(S(=O)(=O)N3CCCC3)cc2)cc1` (stereo unspecified), the “activity change, negative = inhibition” value was 2.76%.

As for `Cc1ccc(NC(=O)c2cn3c4c(ccc(Cl)c4c2=O)OC(C)C3)cc1C` (stereo unspecified), the “activity change, negative = inhibition” value is 0.799%.

Take `COc1ccc(/C=N/NC(=O)CNC(=O)c2ccc(S(=O)(=O)N3CCCC3)cc2)c(OC)c1`: the “activity change, negative = inhibition” value is -9.97%.

Turning to `Cc1cc(NC(=O)CN2CCCC(C)C2)n(-c2nc3ccccc3s2)n1` (stereo unspecified), the “activity change, negative = inhibition” value was -0.742%.

In the case of `COc1ccc(CCNC(=O)c2ccc3c(c2)nc(C)n3-c2ccc(Br)cc2)cc1OC`, the “activity change, negative = inhibition” value is -2.6%.

Consider `Cc1ccc(C(=O)Nc2ccc(C)c(S(=O)(=O)N(C)C)c2)s1`, for which the Potency was 1.9 µM (active).

For the compound `O=C(NCc1ccncc1)C1CCN(C(=O)c2cccc(Cl)c2)CC1`, the “activity change, negative = inhibition” value is 2.73%.

As for `CCCCC(=O)NCc1ccc(F)cc1`, the “activity change, negative = inhibition” value is 0.712%.

As to `CC(C)CCC(C)NC(=O)c1ccc2nccnc2c1` (stereo unspecified), the Potency entry is “inactive”.

Consider `CCNC(=O)Cn1nc(C)n2c(cc3c(OC)cccc32)c1=O`, for which the “activity change, negative = inhibition” value was -2.16%.

As to `Cc1ccccc1NC(=O)C1CCN(C(=O)NC2CCCCC2)CC1`, the “activity change, negative = inhibition” value is 1.56%.

Take `COc1cc(CN(CC2CCCO2)C(=O)c2ccccc2F)cc(OC)c1OC` (stereo unspecified): the “activity change, negative = inhibition” value was -0.254%.

Take `COc1ccc(OC)c(NC(=O)CN2CCCN(Cc3cc(C)ccc3C)S2(=O)=O)c1`: the “activity change, negative = inhibition” value was -1.23%.

Turning to `COc1cccc(Nc2nnc(SCC(=O)N3CC(=O)Nc4ccccc43)s2)c1`, the Potency is 21.3 µM (active).

As for `COc1ccc(C(=O)NNS(=O)(=O)c2ccc(C)cc2)cc1`, the “activity change, negative = inhibition” value was 5.49%.

Take `Cn1c(CCN2CCCC2)nc2cc(NS(=O)(=O)c3ccccc3)ccc21`: the “activity change, negative = inhibition” value is 0.966%.

For the compound `Cc1cc(C)c2oc(C(=O)Nc3ccc(S(=O)(=O)Nc4nccc(C)n4)cc3)cc(=O)c2c1`, the “activity change, negative = inhibition” value was -0.483%.

Consider `COc1ccc(Cn2c(-c3ccc(Cl)cc3)c[n+]3ccccc23)cc1`, for which the Potency was 19 µM (active).

Regarding `CCOC(=O)N1CCc2c(sc(NCc3cccc(F)c3)c2C(=O)Nc2ccccc2OCC)C1`, the “activity change, negative = inhibition” value is -18.1%.

Regarding `CSc1cc(C)n(-c2ccccc2C)c(=S)c1C(C)=O`, the “activity change, negative = inhibition” value was -0.379%.

On to `Cc1ccc(-n2c(C)cc(/C=C(\C#N)C(=O)NCC3CCCO3)c2C)cc1` (stereo unspecified), for which the Potency is 0.675 µM (active).

Consider `CCc1ccc(NC(=O)CN2C(=O)C(c3ccccc3)=NC23CCCCCC3)cc1`, for which the “activity change, negative = inhibition” value was -7.02%.

With `CCN(CC(=O)Nc1ccccc1OC)C(=O)CC1CC2CCC1C2` (stereo unspecified), the “activity change, negative = inhibition” value is -0.227%.

`Cc1cc(NC(=O)c2ccc(-c3ccc(Cl)cc3)o2)cc(-c2nc3ncccc3o2)c1O`: the “activity change, negative = inhibition” value was 3.37%.

As for `CC(=O)c1ccc(S(=O)(=O)N2CCN(C(=O)/C=C/c3ccc4ccccc4n3)CC2)cc1`, the “activity change, negative = inhibition” value is 4.51%.

Regarding `Cc1ccc(C(=O)Nc2nnc(C3=COCCO3)o2)cc1C`, the “activity change, negative = inhibition” value was -6.57%.

With `CC1CCCN(c2nc3c(S(=O)(=O)c4ccc(C(C)C)cc4)nnn3c3ccsc23)C1` (stereo unspecified), the “activity change, negative = inhibition” value was 5.49%.

For `COc1ccc(/C=N/Nc2ccccc2C(=O)O)cc1`, the Potency is 0.151 µM (active).

Take `CCOC(=O)c1sc(NC(=O)CSc2ncccn2)c(C#N)c1C`: the “activity change, negative = inhibition” value was 2.76%.

Turning to `CCc1ccc(CN(C)C(=O)CCc2nnc(-c3ccc(-c4ccccc4)cc3)o2)nc1`, the Potency was 13.5 µM (active).

Turning to `Cc1ccc(CNC(=O)Cn2c(=O)ccc3cc(S(=O)(=O)N4CCCC4)ccc32)cc1`, the “activity change, negative = inhibition” value is -6.95%.

Take `Cc1ccc(Sc2cc(C(=O)c3ccccc3C(=O)O)ccc2[N+](=O)[O-])cc1`: the “activity change, negative = inhibition” value was 1.6%.

For `Cc1ccc(Oc2nc(-c3ccccn3)nc3ccccc23)cc1`, the “activity change, negative = inhibition” value was -19.9%.

Turning to `Cc1ccn2c(Nc3ccc4c(c3)OCCO4)c(-c3ccc(C)s3)nc2c1`, the Potency was 8.49 µM (active).

With `Cc1cccc(OCC(=O)NCCCNC(=O)c2ccccn2)c1`, the “activity change, negative = inhibition” value is -1.63%.

Consider `Cc1ccc(CN2CC(C(=O)NNC(=O)Cn3ccc(C(F)(F)F)n3)CC2=O)cc1` (stereo unspecified), for which the “activity change, negative = inhibition” value was 4.2%.

As to `CC1CN(C(=S)SCC(=O)c2ccccc2)CC(C)O1` (stereo unspecified), the “activity change, negative = inhibition” value was -1.21%.

On to `O=C(N/N=C/c1ccc2c(c1)OCO2)C(=O)N1CCCC1`, for which the Potency is 15.1 µM (active).

In the case of `COc1cc(NC(=O)CCn2nc(C)cc2C)cc(OC)c1OC`, the “activity change, negative = inhibition” value is -2.4%.

In the case of `Cc1cccc(CSc2ccc(-c3cccs3)nn2)c1`, the Potency was 12 µM (active) and 8.49 µM (active).

For `O=C(Cn1cc(C(=O)c2cccs2)c2ccccc21)NCc1cccs1`, the Potency was 19 µM (active).

With `CCc1nn(CC(=O)N2CCN(c3ccc(Cl)cc3)CC2)c(=O)c2cc3occc3n12`, the “activity change, negative = inhibition” value was -18.2%.

On to `COc1cc(C(=O)N2CCN(C(=O)COc3cccc(C)c3)CC2)cc(OC)c1OC`, for which the “activity change, negative = inhibition” value is 3.42%.

For the compound `COc1cc(C(=O)N2CCC(c3ccncc3)CC2)cc(OC)c1OC`, the “activity change, negative = inhibition” value was -0.564%.

For `Cc1ccc(NC(=O)CSCC(=O)NC2CCCCC2)cc1`, the “activity change, negative = inhibition” value was -3.2%.

`CN(C)CCCNC(=S)N1CCN(c2nc(-c3ccccc3)cs2)CC1`: the “activity change, negative = inhibition” value was -15.6%.

`Cn1nc(C(=O)OCC(=O)N(Cc2ccccc2)C(C)(C)C)c2ccccc2c1=O`: the “activity change, negative = inhibition” value is 6.48%.

Take `COC(=O)c1cc2c(N)c(C(=O)c3ccc(Cl)cc3)sc2nc1C(OC)OC`: the “activity change, negative = inhibition” value was -11.4%.

For the compound `C=CCNc1cnn(-c2ccc(C)cc2)c(=O)c1Cl`, the Potency was 15.1 µM (active).

`CC(C)NC(=O)C1CCC(Cn2c(=O)c3sccc3n(Cc3ccc(F)cc3)c2=O)CC1` (stereo unspecified): the “activity change, negative = inhibition” value was -0.0077%.

As to `Cn1c(=O)c2c(-c3cccc(Br)c3)c(C#N)c(N)nc2n(C)c1=O`, the “activity change, negative = inhibition” value is -1.7%.

Take `COc1cccc(C(=O)NC2(C(F)(F)F)C(=O)Nc3c2c(=O)[nH]c(=O)n3-c2ccc(C)cc2)c1` (stereo unspecified): the “activity change, negative = inhibition” value is -3.45%.

Consider `NC(=O)C1CCN(C(=O)c2cn(-c3ccccc3)nc2-c2cccnc2)CC1`, for which the “activity change, negative = inhibition” value was -10.3%.

Turning to `COc1ccccc1CNS(=O)(=O)c1cc(Br)cc2c1N(C(C)=O)C(C)C2` (stereo unspecified), the “activity change, negative = inhibition” value was -3.66%.

As for `O=C(Cn1ncn2nc(-c3cccs3)cc2c1=O)NCc1cccc(Br)c1`, the “activity change, negative = inhibition” value was -13.8%.

For `CCSc1nnc(-c2cc3c(s2)-c2ccccc2CC3)o1`, the Potency is 10.7 µM (active).

For the compound `Cc1ccc(NC(=O)CN(C)C(=O)c2ccc(Br)o2)cc1`, the “activity change, negative = inhibition” value was 0.27%.

For the compound `COc1ccc(-c2cn3ccsc3n2)cc1`, the Potency was 2.39 µM (active).

As for `O=C1/C(=C/c2cccs2)CCC1C1CCCC1` (stereo unspecified), the Potency was 3.38 µM (active).

Consider `CCn1cc2nc(SCc3cccc(F)c3)n(CCc3ccccc3)c(=O)c2n1`, for which the “activity change, negative = inhibition” value was -12.6%.

Turning to `COC(=O)CNC(=O)c1cc(-c2ccncc2)nc2ccccc12`, the “activity change, negative = inhibition” value is -2.72%.

In the case of `COc1cc(Cl)c(NC(=O)CC(C)S(=O)(=O)c2cc3c(cc2C)NC(=O)CO3)c(OC)c1` (stereo unspecified), the “activity change, negative = inhibition” value was 4.64%.

`COc1ccc(C(F)(F)F)cc1NC(=O)c1sc2nc(-c3cccs3)ccc2c1N`: the “activity change, negative = inhibition” value was -1.38%.

Source of the values: PubChem BioAssay AID588342 (National Center for Advancing Translational Sciences (NCATS), 2011).
